# According to the supplement of paper PMC6555819:
# Legend:
# Experiment in all cases: PBM binding z-score (relative to random genomic background probes); higher = stronger binding; sequences stand for … in GC…GCGATTGACAGCGTAGAATGAAGG
# [1] = system: FXR:RXRa (NR concentration 270 nM, RXRa partner concentration 90 nM)
# Summary of the method: (§1)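 Custom Agilent 4×180K protein-binding microarrays carried double-stranded probes, each with a 34-nt variable region. These regions held direct-repeat seeds, single-nucleotide variants, half-site ablations and random human genomic background sequences. Ligand-free nuclear receptor dimers were incubated on the arrays for 1 h, antibodies against each partner (one per run) detected binding, and scanned fluorescence was regression-normalized. Binding z-scores take the random background probes as reference.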
# [2] = system: LXRa:RXRa (NR concentration 270 nM, RXRa partner concentration 90 nM)
# Summary of the method: as §1
# [3] = system: LXRa homodimer (NR concentration 270 nM)
# Summary of the method: as §1
# [4] = system: LXRb:RXRa (NR concentration 270 nM, RXRa partner concentration 90 nM)
# Summary of the method: as §1
# [5] = system: LXRb homodimer (NR concentration 270 nM)
# Summary of the method: as §1
# [6] = system: PPARa:RXRa (NR concentration 270 nM, RXRa partner concentration 90 nM)
# Summary of the method: as §1
# [7] = system: PPARg:RXRa (NR concentration 180 nM, RXRa partner concentration 90 nM)
# Summary of the method: as §1
# [8] = system: PPARg:RXRa 270nM:90nM, anti-RXR (NR concentration 270 nM, RXRa partner concentration 90 nM)
# Summary of the method: as §1
# [9] = system: PPARg:RXRa 30nM:10nM, anti-RXR (NR concentration 30 nM, RXRa partner concentration 10 nM)
# Summary of the method: as §1
# [10] = system: PPARg:RXRa 90nM:30nM, anti-RXR (NR concentration 90 nM, RXRa partner concentration 30 nM)
# Summary of the method: as §1
Sequence,PBM binding z-score [1],PBM binding z-score [2],PBM binding z-score [3],PBM binding z-score [4],PBM binding z-score [5],PBM binding z-score [6],PBM binding z-score [7],PBM binding z-score [8],PBM binding z-score [9],PBM binding z-score [10]
ATCGAAAGGTCGACGAGGTGGGTATACACCGTTT,3.58,3.27,0.14,2.55,0.209,4.1,2.2,2.89,0.706,1.6
GCCATTAGTTGAAAGGGCAACCGAATGATTCTCG,0.121,0.648,0.0731,0.887,-0.56,2.25,2.41,4.11,1.8,3.93
CCGACTCGGGCATAAGGTTACCATAAGCCAGCCC,0.235,2.34,-0.549,0.615,-1.1,1.14,0.783,1.19,-0.332,0.652
ATAGAAAGGTCGTGAGGTGAGTATACAGAAAGGC,4.9,3.76,0.49,3.4,0.703,4.86,4.33,4.37,2.46,3.57
CCTCGGAGGACAACAGGAGGTCAGAGGTGCCAGA,1.07,1.95,2.19,1.34,-0.628,2.04,1.1,1.57,-0.13,0.94
TCTATTAGTTGCTTAGGGCAACCGAAACAGCGGA,0.577,0.582,0.0862,0.602,0.556,0.886,-0.0516,1.87,3.56,2.88
CGTCCAAGGTCAGAGAGGCCAGTGAATGCCGAGT,4.34,2.95,0.144,2.18,-0.662,3.93,2.04,2.45,-0.0839,1.33
CCTAGCAGGCCAGGGTCGCTCAAGCATTTCGCTT,1.21,1.49,-0.612,1.26,-1.47,2.58,-0.528,0.271,-1.11,-0.71
CCTAGCAGGCCAAACTGGGTCACTCAAGGCTTGA,0.705,0.962,-0.345,1.07,-0.564,3.05,1.74,2.06,-0.348,0.712
TCTGCTAGGTCAACGATGGTCAGCTTATCTGCTA,3.6,2.98,-0.083,1.77,-0.302,3.38,2.43,3.06,2.06,2.59
CAAACTAGCTCACCGGAAGGTCAAAGTCCGCATG,2.99,3.06,3.46,3.43,1.02,3.16,0.628,1.58,0.364,0.774
CCTGCTAGGCCATGGTCAGCTAATCTACAGTATG,-0.543,-0.565,-0.936,-0.753,-0.769,-0.617,0.069,-0.552,-0.451,-0.579
GGCACGAGGGCAAGTTGATAGCAGAGTTTGATGG,0.802,0.399,-0.191,0.444,-0.697,1.23,0.838,0.927,-0.291,0.52
ACTAGCAGGGCAAGGGTCACTCAAGATTAGTCCG,2.88,2.84,0.175,2.76,-0.693,4.79,8.91,7.48,7.19,7.64
GGAACGAGGGCATTCGAGTCGATAGCATGGCGAT,0.976,0.293,-0.802,-0.159,-0.384,1.15,0.824,0.495,-0.192,0.0537
CTTATTAGTTGACCATAAGGGCAACCGAAGCTCG,0.831,0.356,0.185,0.373,0.837,0.629,0.439,0.266,0.208,0.259
GCGACTGGGGCAAAGCAGGTTGCCATAAGGTTGG,-0.377,-0.798,-0.715,-0.849,-1.26,0.461,0.599,1.15,-0.358,0.243
AGAACGAGGGCAATGAGTCGATAGCACGGGTGGC,0.187,-0.15,-0.625,-0.448,-0.595,1.03,1.41,0.849,0.0259,0.789
TCTTGTAGATTAATAGAGGTTAAGAAAGTGCGCT,1.31,4.17,2.85,2.28,0.623,2.07,0.283,2.2,3.11,2.59
CCTTACGAGTCACTCCAGGTTATAGCATCGGAGT,1.35,4.98,1.69,1.55,0.939,0.751,0.539,0.0713,-0.0643,-0.0945
CCTTACGGGTCACGAGGTGATAGCACGACGAGCG,6.73,4.27,-0.242,3.42,-0.279,5.82,7.42,6.5,3.14,5.75
GATACAGGGTCAAGCCCAGAGTACGCGTATTGAT,7.02,4.26,-0.0405,3.88,-0.376,5.68,6.04,5.82,2.34,4.41
TTTTGTAGATCAAGCAGGTTAAGAAAGCCTGAGT,-0.215,-0.0979,0.00472,0.194,-0.0652,0.567,-0.416,0.238,0.224,-0.0432
GCGACTGGGGCAAAGAAGGTTACCATAAGGTTGG,1.24,0.788,-0.0747,1.06,-0.824,1.72,1.56,2.22,0.513,1.66
